PubChem BioAssay
Inconclusive results are not listed. Activity calls are given as the source filed them. Unless noted, no stated cut-off is given here; in the data, active means inhibition above about 30%; inactive means the rest.

Tests used:
[1] = reducers of endogenous Her2 protein level, primary screen, SKBR3 breast tumor cells, AlphaScreen, ATP viability (AID 461;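 active means Her2 level under about 52% in both replicate screens, with viability over 70% of control, limit read from the data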;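 on Her2 level: lower value means less Her2 protein in the cells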;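 on viability: percent of carrier control wells set as 100% viability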); conditions: 18-24 h, measured here: SKBR3 viability, ATP luminescence, at 10 µM
[2] = molecular target: Receptor tyrosine-protein kinase erbB-2 (Homo sapiens) (UniProt P04626); test: as above; conditions: 18-24 h, at 10 µM, stronger effect = lower value
[3] = SK-BR-3 cell growth inhibitors, pilot screen, 24 h, human (AID 572;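 active means viability at or below 10% of carrier control in both of two separate runs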;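 further: compound exposure lasted between 18 and 24 h rather than exactly 24 h; 100% = carrier-treated control wells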); conditions: SK-BR-3 viability, CellTiter-Glo luminescence, at 10 µM, stronger effect = lower value
[4] = HUVEC growth inhibition – cell-based, human, primary screen (AID 575;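 active means viability at or below 30% in both replicate assays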;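 further: 100% = median of untreated cell wells with 0.1% DMSO on each plate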); conditions: HUVEC proliferation, CellTiter-Glo luminescence, 72 h; at 10 µM; stronger effect = lower value
[5] = growth inhibitors of H69AR lung tumor, primary screen, human, duplicate replicates (AID 580;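 active means viability at or under a set limit in both replicates, limit being median viability minus 3 SD, cut at about 48% in these data, passing the limit was not always enough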;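 further: 100% = mean luminescence of untreated wells and 0% = no signal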); conditions: H69AR lung tumor cells viability, ATP luminescence, 72 h; at 10 µM; stronger effect = lower value
[6] = 384-well plate pilot, post-Golgi transport modulator project, inhibition of yeast transport mutant growth (AID 636; in the data active means inhibition above about 31%); conditions: absorbance 615 nm, about 18 h, stronger effect = higher value
[7] = growth suppression of yeast trafficking mutant, preliminary HTS, modulators of trafficking downstream of Golgi apparatus project, 1536-format plate, OD 615 nm (AID 637); conditions: yeast transport mutant growth, absorbance 615 nm, 18 h; stronger effect = higher value
[8] = OD615 S. cerevisiae growth inhibition, permissive medium, pilot counter-assay, permissive growth control for S. cerevisiae lifespan shortening project (AID 705;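 active means growth inhibition above 25% in both replicates, a cutoff set 3 SD above the mean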); conditions: OD615, 24 h, at 10 µM, stronger effect = higher value
[9] = Restrictive medium S. cerevisiae growth inhibition, OD615, pilot screen of yeast lifespan reduction project, restrictive growth control (AID 706;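 active means growth inhibition above a set limit, 3 SD over mean compound inhibition, in both replicates, cut at about 43% in these data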;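 further: modified DeaD lifespan yeast strain shifted to restrictive glucose medium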); conditions: OD615, 48 h, at 10 µM, stronger effect = higher value
[10] = viability gain of MRP-1-high H69AR cells under doxorubicin, pilot screen, MRP-1 activator project, CellTiter-Glo, duplicate (AID 807;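 active means viability increase at or above a cutoff of the median across tested compounds plus 3 SD, cut at about 8.5% in these data, passing the limit was not always enough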;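 further: compound pretreatment 18-22 h then 72 h combined with doxorubicin; 0% = doxorubicin alone and 100% = vehicle without doxorubicin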); conditions: H69AR viability with doxorubicin, CellTiter-Glo luminescence; at 10 µM; stronger effect = higher value
[11] = growth suppression of beta-catenin knockout HCT116, pilot screen, human colon tumor cells (AID 823;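 active means cell viability at or below a set limit in both duplicate runs, the limit being the all-compound median minus 4 SD, cut at about 23% in these data, passing the limit was not always enough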;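 further: 0% = wells killed by 20 µM Hyamine and 100% = untreated DMSO cell wells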); conditions: CellTiter-Glo, 60 h, at 10 µM, stronger effect = lower value
[12] = growth suppression of PTEN-deleted HCT116, pilot screen, cell-based, HCT116 clonal line, CellTiter-Glo (AID 824;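 active means viability at or below 27.92% in each of two runs, the all-compound median minus 4 SD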;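 further: 0% = 20 µM Hyamine control and 100% = vehicle cell control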); conditions: 60 h, at 10 µM, stronger effect = lower value
[13] = inhibitors of the yeast RAM network, pilot screen, dse1pr::URA3 reporter, 5-FOA selection (AID 869;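 active means inhibition over a set limit, the all-compound mean plus 3 SD, in both replicate runs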;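 further: 0% = DMSO wells with no growth and 100% = 10 µM 1-NA-PP1 with full growth; RAM network block rescues cells from 5-FOA so hits raise OD615 growth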); conditions: S. cerevisiae dse1pr::URA3 5-FOA growth, OD615, 2 d; at 10 µM; stronger effect = higher value; strain carries analog-sensitive mutant Cbk1 kinase
[14] = RAM signaling pathway blockade in yeast – S. cerevisiae, Pdr1DBD-CYC8 efflux-inhibited sensitized strain, primary screen (AID 1298;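 active means RAM network inhibition above 8.4% in each of two replicates, 3 SD over the compound average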;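 further: 0% = DMSO untreated cells without growth and 100% = 10 µM 1-NA-PP1 full growth; higher means more yeast growth rescued from 5-FOA killing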); conditions: S. cerevisiae cbk1-as DSE1-URA3 strain, 5-FOA growth OD615, 2 d; at 50 µM; stronger effect = higher value
[15] = reversal of MRP1-mediated doxorubicin resistance, pilot screen, H69AR cells, doxorubicin co-treatment (AID 601;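 active means viability loss from added drug above about 55%, and viability with drug at most 40%, in both replicates, limit read from the data, passing the limit was not always enough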); conditions: CellTiter-Glo, 72 h, at 10 µM; for differential viability (reversal): stronger effect = higher value
[16] = H69AR cells + 2 uM doxorubicin, measured here: viability with 2 uM doxorubicin, stronger effect = lower value
[17] = H69AR cells, compound alone cytotoxicity

Receptor tyrosine-protein kinase erbB-2 (Homo sapiens), sequence (P04626 whole entry, looked up): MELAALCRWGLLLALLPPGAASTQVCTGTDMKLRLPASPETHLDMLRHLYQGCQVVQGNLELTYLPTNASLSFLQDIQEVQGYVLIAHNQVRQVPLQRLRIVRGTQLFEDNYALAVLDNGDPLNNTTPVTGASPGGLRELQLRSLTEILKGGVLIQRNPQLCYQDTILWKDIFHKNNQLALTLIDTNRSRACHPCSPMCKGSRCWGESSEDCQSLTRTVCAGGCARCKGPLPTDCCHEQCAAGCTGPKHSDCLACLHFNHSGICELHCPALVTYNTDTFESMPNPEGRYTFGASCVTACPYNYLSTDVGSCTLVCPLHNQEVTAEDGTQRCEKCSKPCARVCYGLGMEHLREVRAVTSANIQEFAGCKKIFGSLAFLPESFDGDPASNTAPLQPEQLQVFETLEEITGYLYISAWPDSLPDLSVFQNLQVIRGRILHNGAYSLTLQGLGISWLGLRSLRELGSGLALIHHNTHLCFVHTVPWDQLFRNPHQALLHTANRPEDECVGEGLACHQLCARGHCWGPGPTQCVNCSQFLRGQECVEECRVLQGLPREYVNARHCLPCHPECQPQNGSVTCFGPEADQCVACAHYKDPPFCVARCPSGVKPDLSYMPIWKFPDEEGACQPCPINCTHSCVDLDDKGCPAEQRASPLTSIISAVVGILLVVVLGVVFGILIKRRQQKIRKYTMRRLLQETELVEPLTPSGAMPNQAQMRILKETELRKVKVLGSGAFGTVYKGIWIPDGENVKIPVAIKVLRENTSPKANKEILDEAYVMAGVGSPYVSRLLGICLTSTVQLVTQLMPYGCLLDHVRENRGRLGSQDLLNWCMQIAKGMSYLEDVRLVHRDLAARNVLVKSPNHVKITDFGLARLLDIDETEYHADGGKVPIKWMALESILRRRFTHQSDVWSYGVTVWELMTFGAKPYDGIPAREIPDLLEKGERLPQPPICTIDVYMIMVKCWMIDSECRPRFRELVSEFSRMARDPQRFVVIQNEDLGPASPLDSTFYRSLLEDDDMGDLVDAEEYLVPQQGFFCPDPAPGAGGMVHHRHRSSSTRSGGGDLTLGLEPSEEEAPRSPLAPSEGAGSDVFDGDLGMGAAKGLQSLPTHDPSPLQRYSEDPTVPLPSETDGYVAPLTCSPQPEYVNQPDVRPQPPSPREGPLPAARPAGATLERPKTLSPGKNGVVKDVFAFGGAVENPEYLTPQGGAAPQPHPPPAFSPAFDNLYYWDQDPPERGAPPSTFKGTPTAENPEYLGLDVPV

Structure (SMILES) | viability [1] [%] | Her2 level [2] | viability [3] | viability [4] | viability [5] | inhibition [6] | inhibition [7] | growth inhibition [8] | growth inhibition [9] | viability increase [10] | viability [11] | viability [12] | inhibition [13] | RAM network inhibition [14] | differential viability (reversal) ([15]; H69AR cells + 2 uM doxorubicin) | viability [15, 16] [%] | viability [15, 17] [%]
CC1CC(C)CN(Cc2nc3c(c(=O)n(C)c(=O)n3C)n2Cc2ccccc2Cl)C1 (configuration not stated) | 87.5 | 104% (inactive) | 87.5% (inactive) | 97.8% (inactive) | 89.5% (inactive) | -3.2% (inactive) | 0.67% (inactive) | 2.67% (inactive) | -4.42% (inactive) | -1.15% (inactive) | 102% (inactive) | 97.8% (inactive) | 0.655% (inactive) | 3.22% (inactive) |  |  | 
COc1ccc(NC(=O)CC2Sc3ncnn3C2=O)cc1 (configuration not stated) | 109 | 80.5% (inactive) | 109% (inactive) | 88.3% (inactive) | 111% (inactive) | 0.77% (inactive) | 4% (inactive) |  | 22.2% (inactive) | -3.8% (inactive) | 95.2% (inactive) | 104% (inactive) | 1.05% (inactive) | 6.37% (inactive) | 27% (inactive) | 83.5 | 111
O=C(CCNS(=O)(=O)c1cccc2nsnc12)NCc1cccs1 | 101 | 85.5% (inactive) | 101% (inactive) | 94.3% (inactive) | 96% (inactive) | -9.45% (inactive) | 4.13% (inactive) | -4.72% (inactive) | -7.42% (inactive) | -3.39% (inactive) |  | 95.4% (inactive) | 1.54% (inactive) | 3.13% (inactive) | 0.62% (inactive) | 95.4 | 96
COc1ccc(-c2nnc3sc(C(C)N4C(=O)c5ccccc5C4=O)nn23)cc1 (configuration not stated) | 84 | 111% (inactive) | 84% (inactive) | 96.8% (inactive) | 90.9% (inactive) | 2.13% (inactive) | -2.67% (inactive) |  | 53.1% (active) | -2.35% (inactive) | 101% (inactive) | 96.5% (inactive) | 1.46% (inactive) | -1.51% (inactive) | -9.99% (inactive) | 101 | 90.9
Cc1noc(/C=C/N(C)C)c1S(=O)(=O)N1CCCC(C(=O)NC2CCCCC2)C1 (configuration not stated) | 99 | 99.5% (inactive) | 99% (inactive) | 75.7% (inactive) | 88.6% (inactive) | -3.07% (inactive) | -3.5% (inactive) | 2.12% (inactive) | -9.03% (inactive) |  | 93% (inactive) | 88.4% (inactive) | 0.78% (inactive) | 5.71% (inactive) | -16.5% (inactive) | 105 | 88.6
CC1CCc2nn(CC(=O)N3CCN(C(=O)c4ccco4)CC3)cc2C1 (configuration not stated) | 79.5 | 95.5% (inactive) | 79.5% (inactive) | 119% (inactive) | 91.6% (inactive) | 0% (inactive) | 2.67% (inactive) | -0.485% (inactive) | 5.38% (inactive) |  | 104% (inactive) | 97.9% (inactive) | 3.15% (inactive) | 7.21% (inactive) | 11.8% (inactive) | 79.8 | 91.6
Cc1ccc(C)c(N2CCN(C(=O)c3cc4ccccn4n3)CC2)c1 | 91 | 85% (inactive) | 91% (inactive) | 90.1% (inactive) | 99.8% (inactive) | -4.74% (inactive) | 8.33% (inactive) | -8.86% (inactive) | 0.2% (inactive) | -2.11% (inactive) | 91.7% (inactive) | 92.5% (inactive) | 0.805% (inactive) | 10.8% (inactive) |  |  | 
CCN(CC)c1ccc2cc(-c3nc4ccccc4[nH]3)c(=O)oc2c1 | 88 | 101% (inactive) | 88% (inactive) | 20.9% (active) | 3.43% (active) | 0.13% (inactive) | -6.39% (inactive) | -3.73% (inactive) | -16.3% (inactive) | -7.61% (inactive) |  |  | -1.12% (inactive) | 0.92% (inactive) | -0.345% (inactive) | 3.78 | 3.43
N#CC1=C(N)Oc2cc(O)ccc2C1C1CCCCC1 (configuration not stated) | 121 | 89.5% (inactive) | 121% (inactive) | 47.4% (inactive) | 12.2% (active) | -1.17% (inactive) | 4.17% (inactive) | -0.885% (inactive) | -9.19% (inactive) | -5.63% (inactive) |  |  | 0.455% (inactive) | 3.93% (inactive) | -51.2% (inactive) | 63.4 | 12.2
Cn1c(SCC(=O)c2cc3ccccc3o2)nnc1-c1ccccc1 | 96.5 | 97.5% (inactive) | 96.5% (inactive) | 105% (inactive) | 84.3% (inactive) | -6% (inactive) | 13.3% (inactive) | 10.3% (inactive) |  | -3.83% (inactive) | 97.9% (inactive) | 96.8% (inactive) | 1.88% (inactive) | 6.5% (inactive) | 3.21% (inactive) | 81.1 | 84.3
COc1ccc(C(C(=O)NC2CCCCC2)N2CCC3(CC2)OCCO3)cc1 (configuration not stated) | 86 | 98% (inactive) | 86% (inactive) | 114% (inactive) | 100% (inactive) | -7.81% (inactive) | 5.71% (inactive) | -7.27% (inactive) | -6.88% (inactive) | -2.42% (inactive) |  | 88.8% (inactive) | 2.62% (inactive) | 2.77% (inactive) | 6.97% (inactive) | 93.5 | 100
COC(=O)c1cn(NC(=O)c2cccnc2)c(=O)c2ccccc12 | 88 | 84% (inactive) | 88% (inactive) | 101% (inactive) | 103% (inactive) | -7.26% (inactive) | 1.11% (inactive) | -2.23% (inactive) | 0.94% (inactive) |  | 101% (inactive) | 99% (inactive) | 0.92% (inactive) | 5.05% (inactive) | 2.79% (inactive) | 100 | 103
O=C(CS(=O)(=O)c1cn(Cc2ccc(F)cc2)c2ccccc12)N1CCCCC1 | 92 | 88.5% (inactive) | 92% (inactive) |  | 99.9% (inactive) | -5.68% (inactive) | -5.17% (inactive) | -24.1% (inactive) | -12.8% (inactive) | -3.63% (inactive) | 82.4% (inactive) | 82.9% (inactive) | 2.3% (inactive) | 5% (inactive) | 11.9% (inactive) | 88 | 99.9
C/C=C/COC(=O)c1[nH]c2c(c1C)C(=O)CC(c1ccco1)C2 (configuration not stated) | 80.5 | 62% (inactive) | 80.5% (inactive) |  | 24.4% (active) | -2.67% (inactive) | -3.28% (inactive) | -4.97% (inactive) | -2.88% (inactive) | -4.93% (inactive) | 16.6% (active) | 19.8% (active) | 0.985% (inactive) | 0.51% (inactive) | -15.9% (inactive) | 40.2 | 24.4
CC1(C)CC2CC(C)(CN2S(=O)(=O)c2ccc(N)cc2)C1 (configuration not stated) |  |  | 120% (inactive) | 99.6% (inactive) | 89.4% (inactive) | -8.93% (inactive) | -8.36% (inactive) | -0.15% (inactive) | 8.29% (inactive) | -2.62% (inactive) | 88% (inactive) | 87.6% (inactive) | 0.505% (inactive) | 9.14% (inactive) | 8.43% (inactive) | 80.9 | 89.4
Cc1nc2ccccc2c2oc(C(=O)NCC3COc4ccccc4O3)cc12 (configuration not stated) | 103 | 58.5% (inactive) | 103% (inactive) |  | 88.4% (inactive) | 0.13% (inactive) | 6.33% (inactive) | -0.145% (inactive) | -3.1% (inactive) | -1.89% (inactive) | 61.2% (inactive) | 70.8% (inactive) | 1.69% (inactive) | 3.41% (inactive) | 0.085% (inactive) | 88.3 | 88.4
CC1CCCCN1S(=O)(=O)c1ccc(NC(=O)c2cccs2)cc1 (configuration not stated) | 73.5 | 83% (inactive) | 73.5% (inactive) |  | 85.5% (inactive) | -1.17% (inactive) | -13.2% (inactive) | -8.63% (inactive) | -13.5% (inactive) | -4.32% (inactive) | 76.2% (inactive) | 82% (inactive) | 1.48% (inactive) | 0.93% (inactive) | 1.84% (inactive) | 83.6 | 85.5
CN(C)c1ccc(C(=O)Nc2nnc(-c3ccc(Cl)cc3)o2)cc1 | 92 | 75.5% (inactive) | 92% (inactive) | 13.4% (active) |  | 29.9% (inactive) | 21.5% (inactive) | 5.56% (inactive) | -19.4% (inactive) | -3.93% (inactive) | 26.8% (inactive) | 25.2% (active) | 1.5% (inactive) | 2.45% (inactive) | -33.4% (inactive) | 81.2 | 47.8
CCOC(=O)CSC1=C(C#N)C(c2ccc(C)o2)CC(=O)N1 (configuration not stated) | 98.5 | 83.5% (inactive) | 98.5% (inactive) |  | 26.6% (active) | -4.4% (inactive) | -0.66% (inactive) | -8.58% (inactive) | 7.01% (inactive) | -5.31% (inactive) | 13.7% (active) | 14.7% (active) | 1.17% (inactive) | 0.15% (inactive) | -21.3% (inactive) | 47.9 | 26.6
Cn1c(=O)c2c(nc(CN3CCc4ccccc4C3)n2Cc2cccc(Cl)c2)n(C)c1=O |  |  | 95% (inactive) | 45.5% (inactive) | 31.2% (active) | -3.2% (inactive) | -1.33% (inactive) | -8.07% (inactive) | -5.74% (inactive) | -7.3% (inactive) | 42.6% (inactive) | 47.6% (inactive) | -0.785% (inactive) | 4.55% (inactive) | 12.7% (inactive) | 18.5 | 31.2
FC(F)(F)COc1nc(N2CCCCC2)nc(N2CCNCC2)n1 |  |  | 82% (inactive) | 98.8% (inactive) | 92.3% (inactive) | -4.86% (inactive) | -4% (inactive) | 4.64% (inactive) | -3.79% (inactive) | -3.4% (inactive) | 85.5% (inactive) | 84.5% (inactive) | 0.78% (inactive) | -2.05% (inactive) | 15% (inactive) | 77.4 | 92.3
